ChEMBL document CHEMBL3988442, “University of Dundee, Small-Polar-MMV Screening Library” (2021)
Hit rate of the full screen: of about 85,000 compounds, about 440 (0.52%) showed an effect of 50% or more. Many of the other results were omitted from the sample, so strong results are more common in it than they were.

Experiment: In vitro enzyme assay to detect hydrolysis of chlorophenol red-beta-D-[…] directly proportional to the number of Toxoplasma stably expressing beta-galactosidase
Assay type: functional, organism-based, Toxoplasma gondii
Design: scale not given: in the data most compounds retested in dose-response had high values

CCC(=O)NC1CCCN(Cc2noc(C)n2)C1 (centres undefined)
Percent Effect (50 µM): 11.52%

Cc1ncc(CN2CCCC2)c2cc(C(=O)c3ccc(Br)cc3)oc12.Cl
Percent Effect (10 µM): 24.27%

CCCC(=O)N1CCN(C(=O)NCC)CC1
Percent Effect (50 µM): 54.38%

O=C(NCCN1CCOCC1)c1ccc(-n2ccc3ccccc32)s1
Percent Effect (10 µM): -1.22%

CCOCCCNc1cc(C)nn2cnnc12
Percent Effect (10 µM): 66.33%

CC(C)Sc1ccccc1NS(=O)(=O)N(C)C
Percent Effect (50 µM): 99.92%

CN(C)c1ccc(NC(=O)N2CCSCC2)cn1
Percent Effect (50 µM): -21.27%

Cc1nc(C2(O)CCCNCC2)sc1CCOc1ccc(F)c(F)c1.Cl (centres undefined)
Percent Effect (10 µM): 36.46%

CS(=O)(=O)c1ccc(-c2cc(O)cc(CCC3CCCCN3)c2)cc1 (centres undefined)
Percent Effect (10 µM): 50.66%

CCN(CC(C)C#N)C(=O)c1sccc1C (centres undefined)
Percent Effect (50 µM): 16.85%

COCCn1ccnc1CN(C)[C@H]1COC[C@@H]1O
Percent Effect (50 µM): -5.172%

CCOC(=O)NC1CCC(NC(=O)C2CCC2)CC1 (centres undefined)
Percent Effect (50 µM): 0.5853%

O=C1CN(CC(=O)N2CCc3sccc3C2)CCN1
Percent Effect (50 µM): 8.555%

Cc1ccc2[nH]c(CN3CCC(O)C3)cc(=O)c2c1 (centres undefined)
Percent Effect (50 µM): -10.62%

C=C(Br)CN1CCN(CCNC(=O)C2CCC2)CC1
Percent Effect (50 µM): -27.84%

CN(C)CC(C)(C)CN1CCC(c2ccnc(-c3cccc(O)c3)c2)C1 (centres undefined)
Percent Effect (10 µM): 7.739%

CC(C)(C)C(=O)CCN1CCCCC1
Percent Effect (50 µM): 28.4%

CN(C)CCCN(CCC#N)C(=O)c1ccccn1
Percent Effect (50 µM): 5.806%

Cc1cc(-c2nc(-c3cccc(CN4CCOCC4)c3)no2)no1
Percent Effect (10 µM): 8.772%

Cc1ccc(CNCCN2CCOCC2)s1
Percent Effect (50 µM): -0.4782%

CC(=O)Nc1ncc(Br)s1
Percent Effect (50 µM): 8.521%

CCC(CC)C(=O)N1C[C@@H](CO)[C@H](N(C)C)C1
Percent Effect (50 µM): 16.3%

COCCNc1cc(C)nn2cnnc12
Percent Effect (10 µM): 70.24%

CN1CCN(Cc2nccn2C)[C@H]2CS(=O)(=O)C[C@H]21
Percent Effect (50 µM): 0.771%

CN1CCN(C)C2(CCN(C(=O)C(C)(C)O)CC2)C1
Percent Effect (50 µM): 7.866%

COc1ccc2oc(CNC(C)(CO)CO)cc2c1
Percent Effect (50 µM): 4.082%

Cc1ccc(CN(CCCn2ccnc2)Cc2cccs2)s1.O=C(O)CC(O)(CC(=O)O)C(=O)O
Percent Effect (10 µM): 13.55%

COc1ccc(S(=O)(=O)N2CCN(C)CC2)c(C)c1C
Percent Effect (50 µM): 5.644%

Cc1ccc(CN(CCCn2ccnc2)Cc2c(F)cccc2F)s1.O=C(O)CC(O)(CC(=O)O)C(=O)O
Percent Effect (10 µM): 36.95%

CN(C)C(=O)CN(C)c1ncc(C(F)(F)F)cc1Cl
Percent Effect (50 µM): 0.3926%

CCN(Cc1nonc1C)C(=O)c1ccc(Br)o1
Percent Effect (10 µM): -1.469%

c1ccc(COCCc2noc(C3CNC3)n2)cc1
Percent Effect (50 µM): 62.37%

CC(C)NC(=O)C1CN(C(=O)NCc2ccccc2)CC12CCOCC2 (centres undefined)
Percent Effect (10 µM): -9.471%

Cc1nscc1C(=O)OCCC(=O)NC(C)C
Percent Effect (50 µM): -12.79%

CCn1c(Nc2ccccc2OC)nc2c(C)nn(C)c2c1=O
Percent Effect (10 µM): -60.37%

CC(=O)Nc1ncc(S(=O)(=O)Nc2cccc(O)c2)s1
Percent Effect (10 µM): 62.29%

NC(=O)[C@@H]1Cc2ccccc2CO1
Percent Effect (50 µM): 9.404%

O=C(NCCN1CCOCC1)c1cc(-c2ccc(Cl)s2)[nH]n1
Percent Effect (10 µM): 52.66%

Cc1cc(C(=O)Nc2cnn(C)c2)on1
Percent Effect (50 µM): 0.4555%

CC(=O)Nc1cn[nH]c1
Percent Effect (50 µM): -20.18%

Cc1cnc(C(NC(=O)NCc2nc(C3CC3)no2)C2CC2)s1 (centres undefined)
Percent Effect (10 µM): 2.41%

Cc1nn(C)c2c(=O)n(C)c(NCC3CCCO3)nc12 (centres undefined)
Percent Effect (10 µM): 10.39%

Cc1csc(CNCc2c(C)nn(C)c2N2CCOCC2)n1
Percent Effect (10 µM): -26.69%

CCOc1ccc(C(=O)N2CCC(N)CC2)cc1
Percent Effect (50 µM): 56.89%

COCCN(CCOC)CC(=O)N(C)C
Percent Effect (50 µM): 56.58%

CC(Nc1cccc2c1OCCO2)C(=O)Nc1ccc(Cl)cc1 (centres undefined)
Percent Effect (10 µM): 6.519%

CC(C)c1cc(NC(=O)c2ccc([S+]([O-])C(C)C)cc2)[nH]n1 (centres undefined)
Percent Effect (10 µM): 54.78%

c1cnc(-c2nn3c(CN4CCCCCC4)nnc3s2)cn1
Percent Effect (10 µM): 65.52%

O=C(CN1CCn2ccnc2C1)Nc1ccc(Cl)cn1
Percent Effect (50 µM): -8.564%

CCn1nc(C)c2nc(C(C)C)nc(NCCc3ccc(O)cc3)c21
Percent Effect (10 µM): 48.01%

N#CC1(NC(=O)C(O)Cc2ccccc2Cl)CCC1 (centres undefined)
Percent Effect (50 µM): -6.44%

CC(=O)c1cccc(NS(=O)(=O)c2cc(C)c(C(=O)O)s2)c1
Percent Effect (10 µM): -0.4058%

COc1csc(-c2cc(N)[nH]n2)c1
Percent Effect (50 µM): 7.911%

CN(C)CCC1CN(C(=O)CCc2cccs2)CCO1 (centres undefined)
Percent Effect (50 µM): -11.11%

CNc1ncc2c(n1)CN(CCc1ccc(Cl)cc1)C2=O
Percent Effect (10 µM): -35.33%

COc1ccc2c(c1)CCCC2N (centres undefined)
Percent Effect (50 µM): 9.435%

CCCc1nc(NCCCn2cccn2)c2c(n1)c(C)nn2CC
Percent Effect (10 µM): 20.81%

COc1cc(OC)cc(N2CC(N)CC2=O)c1 (centres undefined)
Percent Effect (50 µM): 17.36%

Cn1cc(C(=O)NC2CC(C)(C)OC2(C)C)cn1 (centres undefined)
Percent Effect (50 µM): 6.396%

Cc1nc(CNC(=O)N(C)Cc2ccncc2)cs1
Percent Effect (50 µM): -10.17%

Cc1nn(C)c2c(N3CCC(C)CC3)nc(C3CC3)nc12
Percent Effect (10 µM): 6.306%

O=C(Nc1cccc(F)c1)NC1CCN(Cc2ccncc2)CC1
Percent Effect (10 µM): 6.4%

Cc1ccc(C(=O)Nc2cc(C(C)C)n[nH]2)cn1
Percent Effect (10 µM): -1.588%

CNS(=O)(=O)N1CCc2ccccc2C1
Percent Effect (50 µM): 30.15%

NC(=O)C[C@H](N)c1ccccc1
Percent Effect (50 µM): 8.251%

Cc1ccccc1CC(=O)NCC(F)(F)F
Percent Effect (50 µM): -13.95%

O=C(NCC(F)(F)F)c1ccccc1NCCCO
Percent Effect (50 µM): 5.629%

COc1cc2cc(C(=O)NCC(=O)O)n(C)c2c(OC)c1OC
Percent Effect (10 µM): 74.68%

O=C(N[C@@H]1CCOC[C@H]1O)c1ccncc1
Percent Effect (50 µM): -0.1422%

Cc1cc(C)n(C2=NC(NCCC(C)C)c3c(sc4c3CCCC4)N2)n1 (centres undefined)
Percent Effect (10 µM): -32.33%

NC1CCN(Cc2ccccc2)C1=O (centres undefined)
Percent Effect (50 µM): 57.3%

Cl.NC1CCc2nc(-c3cccnc3)nc(Nc3ccc(F)cc3)c2C1 (centres undefined)
Percent Effect (10 µM): 24.29%

CCCC(N)C(=O)N(C)Cc1cccc(N(C)C)c1 (centres undefined)
Percent Effect (50 µM): 89.59%

CCOCCCNC(=O)c1nnn(Cc2ccccc2)c1OC
Percent Effect (10 µM): 43.16%

CCSc1ccc(C(=O)NCCc2nnc[nH]2)cn1
Percent Effect (50 µM): 5.402%

CS(=O)(=O)N[C@H]1CN(c2ccncc2F)C[C@@H]1C1CC1
Percent Effect (50 µM): 3.462%

CCC(C)N(C)CCC(=O)Nc1ccc(C(N)=O)cc1 (centres undefined)
Percent Effect (50 µM): -26.89%

CC1(C)CCCN(C(=O)CCS(C)(=O)=O)CC1
Percent Effect (50 µM): -2.783%

CC(Cc1ccco1)NS(=O)(=O)N1CCCCCC1 (centres undefined)
Percent Effect (10 µM): -1.07%

CCNc1cccc(OC)c1
Percent Effect (50 µM): -5.589%

CCN1CC2(CC1=O)CN(Cc1ccoc1)CCN(C(=O)C(C)C)C2 (centres undefined)
Percent Effect (10 µM): 73.92%

COc1cc(Br)cnc1C#N
Percent Effect (50 µM): -14.47%

N#Cc1c(Cl)nsc1NCC1(c2ccccc2)CCC1
Percent Effect (10 µM): 79.2%

CCOC(CNC(=O)c1ccnn1C)c1ccccc1 (centres undefined)
Percent Effect (50 µM): -0.4622%

CC1(CCNC(=O)c2ccon2)OCCO1
Percent Effect (50 µM): 9.96%

COc1ccccc1-c1ccccc1CC1(C(=O)O)CCNCC1
Percent Effect (10 µM): 8.204%

OC1(c2ccccc2Cl)CCNCC1
Percent Effect (50 µM): 6.16%

N[C@H]1CN(CC(=O)N2CCCCC2)C[C@@H]1C1CC1
Percent Effect (50 µM): 3.394%

Cc1nc(C2(NCc3c(C)nn(C)c3N3CCOCC3)CCC2)no1
Percent Effect (10 µM): 56.3%

Cc1cc(C)c(C#N)c(N2CCC(Cc3ccccc3)CC2)n1
Percent Effect (10 µM): -2.69%

CC(C)C(=O)N1CCN(CCc2ccccn2)CC1
Percent Effect (50 µM): -1.569%

CC(O)CN1CCN(Cc2cccc(C(=O)N3CCCCC3)c2)CC1 (centres undefined)
Percent Effect (10 µM): 67.87%

Cc1ccc(NC(=O)CN2CCNCC2)c(C)c1
Percent Effect (50 µM): -5.303%

Cc1nnc(CNC(=O)Nc2ccc(F)cc2)o1
Percent Effect (50 µM): -6.078%

Cc1cc(NC(=O)C(C)N(C)Cc2cc(C)on2)on1 (centres undefined)
Percent Effect (50 µM): 5.589%

COC(=O)c1ccc2c(c1)N(C)C(=O)CO2
Percent Effect (50 µM): -4.49%

N#Cc1cccnc1NCC1COc2ccccc2O1 (centres undefined)
Percent Effect (50 µM): -5.408%

CCN(CC)c1nc(Nc2cccc(C(C)O)c2)nc2ccccc12 (centres undefined)
Percent Effect (10 µM): 95.47%

c1cc(-c2nnc3sc(CCN4CCCC4)nn23)ccn1
Percent Effect (10 µM): -1.928%

O=C(NCc1csc(N2CCCC2)n1)C1CNCCO1 (centres undefined)
Percent Effect (50 µM): 26.16%

O=C(NCCNc1ncccn1)C1CC(=O)N(Cc2ccco2)C1 (centres undefined)
Percent Effect (10 µM): 18.03%

CC(C)c1cc(NC(=O)c2ccc(C(=O)NC(C)(C)C)cc2)[nH]n1
Percent Effect (10 µM): 9.105%

CC(C)Nc1cc(-c2c[nH]nc2C2CCN(C(=O)C3CCC3)C2)ccn1 (centres undefined)
Percent Effect (10 µM): 95.4%

CSc1ccc(CNC(=O)C(C)O)cc1 (centres undefined)
Percent Effect (50 µM): -1.798%

Cc1ccc(S(=O)(=O)NCC2(O)CCOc3ccccc32)s1 (centres undefined)
Percent Effect (10 µM): 3.665%

CC(Nc1ncnc2c1cnn2C)c1ccncc1 (centres undefined)
Percent Effect (50 µM): 10.45%

NC(=O)Cn1cc(NC(=O)N2CCCC(O)C2)cn1 (centres undefined)
Percent Effect (10 µM): -5.248%

COc1ccc(C)cc1-c1[nH]c2ccccc2c1C(=O)O
Percent Effect (10 µM): 55.01%

O=C(CN1CCN(C(=O)c2ccco2)CC1)NC1CC1
Percent Effect (50 µM): 54.85%

CC(C)CC(C)(N)CO (centres undefined)
Percent Effect (50 µM): -4.909%

Cc1cccc(OCCc2noc(C3CNC3)n2)c1
Percent Effect (50 µM): 82.99%

NCCC(=O)Nc1ccccc1
Percent Effect (50 µM): 99.48%

CCS(=O)(=O)CCNC(C)(CO)C1CCCCC1 (centres undefined)
Percent Effect (50 µM): -6.595%

O=C1COc2ccc(NC(=O)c3ccccc3)cc2N1
Percent Effect (50 µM): 3.882%

O=C(NC1CN(c2ccc(C(F)(F)F)cn2)C1)C1CC1
Percent Effect (50 µM): -14.77%

COC(=O)c1ccc(NS(=O)(=O)c2cnc(NC(C)=O)s2)cc1
Percent Effect (10 µM): 53.94%

Cc1c(-c2nc(-c3cccc(CN4CCOCC4)c3)no2)cnn1C
Percent Effect (10 µM): 8.571%

NCc1ccc(CN2CCCCC2)cc1
Percent Effect (50 µM): 0.9541%

Cc1cn2c(n1)C(CNCC1=Cc3ccccc3OC1)CCC2 (centres undefined)
Percent Effect (10 µM): -4.432%

Cc1cccc(NS(=O)(=O)c2cc(C(=O)O)oc2C)c1
Percent Effect (10 µM): -16.73%

CCc1nc(NCCCn2cccn2)c2c(n1)c(C)nn2C
Percent Effect (10 µM): 7.651%

CC(=O)NC(C(=O)N(C)Cc1cccs1)C(C)C (centres undefined)
Percent Effect (50 µM): 4.166%

CN(CCOc1ccc(Cl)cc1)CCC(N)=O
Percent Effect (50 µM): -5.352%

CCCOc1cccc(NCC(=O)N2CCNC2=O)c1
Percent Effect (50 µM): 1.752%
